DAX1 inh-1 – blocks DAX1 repression of SF-1 activated StAR promoter; HEK293T StAR-luciferase reporter, SF-1/DAX-1 repression relief; hit rate 1.1% among 370,000; inhibition, % at 6.8 µM; AID 652010;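 active = inhibition above the mean over all tested compounds plus 3 SD, cut at about 3.6% in these data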;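 also: higher inhibition means more luminescence from relief of DAX-1 repression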
ssDAF-12 act – S. stercoralis DAF-12 activation, primary screen. AID 652126. hit rate 1% among 370,000. HEK293 ssDAF-12/GRIP1 lit1-tk-luc reporter, luminescence; % of 3 µM dafachronic acid response. activation, % at 6.8 µM;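 active = activation above the mean over all tested compounds plus 3 SD, cut at about 0.9% in these data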
hcDAF12 agonist – activates DAF-12 receptor from parasite H. contortus. HEK293 hcDAF-12 lit1-tk-luc reporter, luminescence; 0% DMSO, 100% Δ7-dafachronic acid. hit rate 1.4% among 370,000. activation, % at 6.8 µM;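 active = activation above the mean of all tested compounds plus 3 SD, cut at about 5.5% in these data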
NR1D1 modulator – Rev-erb alpha (human) modulation; P20393; Rev-erbα–FITC-DNA binding, fluorescence polarization, 90 min; activity, % at 10 µM; hit rate 0.79% among 370,000;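 active = activity above about 14%, limit read from the data; passing the limit was not always enough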
hgDAF-12 ag – agonists of H. glycines DAF-12 nuclear receptor | HEK293 GAL4-hgDAF12 UAS-luciferase reporter, agonist luminescence; normalized to butyrate control | activation, % at 6.8 µM | hit rate 1.8% among 370,000;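 active = activation above a cutoff set at the mean of all screened compounds plus 3 SD, cut at about 10% in these data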
DAX1 inh-2 – inhibitors of human orphan nuclear receptor DAX1 (NR0B1) | hit rate 0.99% among 340,000 | inhibition, % at 6.75 µM | AID 504766 | HEK293 Gal4-DAX1 luciferase reporter, luminescence | P51843;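 active = inhibition above the mean over all tested compounds plus 3 SD, cut at about 4.2% in these data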;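 also: inhibition shows as a rise in luminescence from relieved DAX1 repression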
Target sequence (P51843 207-470 limits assumed): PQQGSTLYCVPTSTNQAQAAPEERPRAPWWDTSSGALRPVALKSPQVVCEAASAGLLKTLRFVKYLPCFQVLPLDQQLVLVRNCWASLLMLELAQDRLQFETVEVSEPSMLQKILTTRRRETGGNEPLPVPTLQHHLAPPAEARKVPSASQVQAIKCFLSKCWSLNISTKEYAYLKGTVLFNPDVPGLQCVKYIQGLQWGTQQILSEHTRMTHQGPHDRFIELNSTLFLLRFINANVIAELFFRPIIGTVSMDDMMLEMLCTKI
Rev-erbA confirm – Rev-erb alpha (human) modulation, hit confirmation; shares compounds with NR1D1 modulator; Rev-erb alpha FITC-DNA binding, fluorescence polarization, 90 min; activation, % at 25 µM; hit rate 61% among 3,000; AID 1259319;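 active = activation at or above a set limit, or at least 3 SD above the negative control mean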
RORg counter – counter-screen for Rev-erb alpha modulators: RORgamma DNA binding | shares compounds with NR1D1 modulator | purified RORgamma protein-FITC-DNA binding, fluorescence polarization | IC50, µM | hit rate 8% among 910;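 active = Compounds whose fitted half-maximal concentration for disrupting protein-DNA binding is below 10 micromolar; the record names Rev-erb in its text, so the target is in doubt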
Hits are given with their value; - = inactive; . = no result shown. A selection: hits, their analogues and other compounds. The true share with any hit is near 4.8%.

SMILES	DAX1 inh-1	ssDAF-12 act	hcDAF12 agonist	NR1D1 modulator	hgDAF-12 ag	DAX1 inh-2	Rev-erbA confirm	others
CC(=O)c1sc(Nc2nc3cc4c(cc3s2)OCO4)nc1C	-	-	-	-	-	-	.
Clc1ccc(Nc2ncnc3c2cnn3-c2ccccc2)cc1	-	-	-	-	-	-	.
C=CC[C@H]1c2ccccc2[C@H]2N3N=Cc4ccccc4[C@H]3[C@H](CCCC)C(=O)N2N1C(=O)NCc1ccccc1	-	-	-	-	-	.	.
O=[N+]([O-])c1ccc(CSc2nnc(-c3cccc(Cl)c3)n2Cc2ccco2)cc1	-	-	-	-	-	.	.
Cc1ccc(NC(=O)CSc2nc3ncc(Br)cc3[nH]2)cc1C	-	-	-	195	-	-	186	RORg counter=-
COc1cc(-c2nc(-c3ccc(Br)o3)no2)cc(OC)c1OC	-	-	-	27	-	-	-
C[C@H]1CN(S(=O)(=O)C(C)(C)C)[C@H](CCO)/C1=C\CCO	-	-	-	-	-	.	.
Cc1ccc(-n2c(SCc3cccc4ccccc34)nnc2-c2ccccn2)cc1	-	-	-	-	-	.	.
CC(=O)Nc1cccc(C(C)C2=CCCCC2)c1 (stereo not drawn)	-	-	-	-	-	.	.
COc1cccc(CNC(=O)c2nnn(CC(=O)Nc3ccc(Br)cc3)c2N)c1	-	-	-	19	-	-	-
COc1cc2c(c(OC)c1OC)-c1ccc(OC)c(=O)cc1C(NC(C)=O)CC2 (stereo not drawn)	-	-	-	-	-	-	.
Cc1ccc(-c2cc(C(=O)NN=Cc3c(O)ccc4ccccc34)[nH]n2)cc1C	-	-	-	22	-	.	16
C/C(=N\Nc1ccccn1)c1ccc(N2CCOCC2)cc1	-	-	-	-	-	-	.
O=C(Nc1ccc(O)c(-c2nc3ccccc3s2)c1)C1=COCCO1	-	-	-	494	-	-	259	RORg counter=-
O=C(CCS(=O)(=O)c1ccccc1)Nc1cc(Cl)ccc1F	-	-	-	-	-	.	.
CC(C)OC(=O)CC(=O)CSc1nc(-c2ccc(F)cc2)cc(-c2ccccc2)c1C#N	-	-	-	35.9	-	-	26.4
CC(=O)c1ccc(N2CCN(C(=S)Nc3cccc(F)c3)CC2)cc1	-	-	-	29	-	-	18
C[C@H]1O[C@@H](n2c3ccc(Cl)cc3c3ccc4c5cc(Cl)ccc5[nH]c4c32)[C@H](O)[C@H](O)[C@H]1O	-	-	-	-	-	.	.
O=C(OC(c1ccccc1)c1nccc2ccccc12)c1ccccc1 (stereo not drawn)	-	-	-	-	-	-	.
O=C(N/N=C/c1cc2c(cc1Cl)OCO2)c1ccccn1	-	-	-	-	-	-	.
CCn1cc(C2N3CC4(C)CN2CC(C)(C3)C4=O)c2ccccc21 (stereo not drawn)	-	-	-	50.0	-	-	56.1	RORg counter=-
COc1ccc(C(=O)COC(=O)c2ccc(OC)c(OC)c2)cc1OC	-	-	-	-	-	-	.
c1csc(-c2nnc(N3CCCCCC3)c3ccccc23)c1	-	-	-	-	-	-	.
CCOC(=O)/C=C1/SCC(=O)N1Cc1ccc(Br)cc1	-	-	-	-	-	-	.
COc1ccc(C(=O)c2[nH]c(N)c(C(=O)c3c[nH]c4ccccc34)c2-c2ccc(OC)cc2)cc1	-	-	-	-	-	.	.
SMILES	DAX1 inh-1	ssDAF-12 act	hcDAF12 agonist	NR1D1 modulator	hgDAF-12 ag	DAX1 inh-2	Rev-erbA confirm	others
COc1ccc(Cl)cc1NC(=O)c1cnc2sccn2c1=O	-	-	-	33.4	-	-	32.5
CCOc1ccccc1Nc1nc(-c2cccnc2)cs1	-	-	-	-	-	-	.
COc1cc2sc3ccc(C#Cc4ccccn4)cc3c(=O)c2cc1OC	-	-	-	26	-	-	27
CN(C)c1ccc(N=Nc2ccccc2C(=O)OCC(=O)NCC2CCCCC2)cc1	-	-	-	29	-	-	36	RORg counter=-
Cc1ccc2nc(NCCc3ccc(Cl)cc3)c3nncn3c2c1	-	-	-	28	-	-	-
COc1ccc(-c2cc(C(=O)Nc3ccc(Br)cc3)no2)cc1	-	-	-	35	-	-	-
N#CC1=C(SCC(N)=O)NC2=C(C(=O)c3ccccc32)C1c1ccc(Cl)cc1 (stereo not drawn)	-	-	-	33	-	-	54	RORg counter=-
Cc1cc(C)c(-c2csc(NC(=O)C3=COCCO3)n2)cc1C	-	-	-	19	-	-	-
Cc1[nH]nc2nc(SCC(=O)NC3CCCCC3)n(-c3ccc(Br)cc3)c(=N)c12	-	-	-	64	-	-	65	RORg counter=-
CCCCCCc1cc2cc(C(=O)Nc3ccccc3)c(=O)oc2cc1O	-	-	-	91	-	-	43	RORg counter=6.3
O=C(NC1=NCCS1)c1cccc(F)c1	-	-	-	-	-	.	.
CCCCN1CCS(=O)(=O)N(Cc2cn(Cc3ccc(C)cc3)nn2)C(C(=O)OC)C1 (stereo not drawn)	-	-	-	-	-	.	.
O=C(Nc1nc2ccccc2s1)c1c(F)cccc1Cl	-	-	-	-	-	-	.
Cc1c(/C(O)=C2\C(=O)C(=O)N(CCN(C)C)C2c2cccs2)cnn1-c1ccccc1 (stereo not drawn)	-	-	-	19	-	-	27
O=C(Nc1ccc(-c2nc3ccccc3s2)c(O)c1)C1=COCCO1	-	-	-	87	-	4.9	-
COc1ccccc1CNC(=O)NNC(=O)CCn1nc(C)c([N+](=O)[O-])c1C	-	-	-	-	-	.	.
O=C(Nc1ccon1)c1ccc(Br)s1	-	-	-	-	-	-	.
O=C(Nc1ccc2ccccc2c1)c1cccc2ccccc12	-	-	-	-	-	-	.
